Results filed as inconclusive are left out. Entries that show only a call come without a potency. The source made the active and inactive calls. Calls come from the whole dose curve; as a rule, active = well fitted curve in the direction sought with a large enough effect; inconclusive = small, poorly fitted or top-dose-only effect, or another doubt; inactive = no such curve, though single readings can be large; an effect the other way counts as inactive or inconclusive.
Legend:
[1] = qHTS of pediatric cancer cell lines to identify multiple opportunities for drug repurposing: Primary screen for TC32 cells (AID 1347089); note: nearly all actives have a fitted effect of over 60% in size; note: potency is the fitted concentration of half-maximal effect
Procedure, shortened: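 Measured quantity: luminescence from CellTiter-Glo, reflecting metabolically active TC32 cells following 48 h of compound. Curves came straight from multi-point titrations, with 8 or 11 points in primary and 11 in confirmatory screening.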

[2] = qHTS of pediatric cancer cell lines to identify multiple opportunities for drug repurposing: Primary screen for DAOY cells (AID 1347090); note: nearly all actives have a fitted effect of over 55% in size; note: potency is the fitted concentration of half-maximal effect
Procedure, shortened: (§1)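 Cell viability, CellTiter-Glo luminescence; 500-1,000 cells/well, 8- or 11-point titration, 48 h compound exposure at 37 degrees C, 5% CO2. Controls: DMSO neutral, bortezomib 2.3 µM final as positive.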

[3] = qHTS of pediatric cancer cell lines to identify multiple opportunities for drug repurposing: Primary screen for SJ-GBM2 cells (AID 1347091); note: potency is the fitted concentration of half-maximal effect
Procedure, shortened: as §1

[4] = qHTS of pediatric cancer cell lines to identify multiple opportunities for drug repurposing: Primary screen for SK-N-MC cells (AID 1347093); note: potency is the fitted concentration of half-maximal effect
Procedure, shortened: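 Metabolically active cells were quantified by ATP-dependent luminescence (CellTiter-Glo, 15 min at room temperature) following 48 h treatment. Cells had been plated at 500-1,000 per well and settled for 5 h beforehand.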

[5] = qHTS of pediatric cancer cell lines to identify multiple opportunities for drug repurposing: Primary screen for BT-37 cells (AID 1347094); note: potency is the fitted concentration of half-maximal effect
Procedure, shortened: (§2)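 Viability was measured as metabolically active cells after 48 hours of treatment, read by CellTiter-Glo luminescence. Compounds were tested at multiple final concentrations, giving concentration-response curves.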

[6] = qHTS of pediatric cancer cell lines to identify multiple opportunities for drug repurposing: Primary screen for NB-EBc1 cells (AID 1347095)
Procedure, shortened: as §2

[7] = qHTS of pediatric cancer cell lines to identify multiple opportunities for drug repurposing: Primary screen for Saos-2 cells (AID 1347097); note: nearly all actives have a fitted effect of over 40% in size; note: potency is the fitted concentration of half-maximal effect
Procedure, shortened: as §2

[8] = qHTS of pediatric cancer cell lines to identify multiple opportunities for drug repurposing: Primary screen for SK-N-SH cells (AID 1347098); note: nearly all actives have a fitted effect of over 65% in size; note: potency is the fitted concentration of half-maximal effect
Procedure, shortened: (§3)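 Cells (500-1,000/well) rested 5 h, then received compounds for 48 h; metabolically active cells were measured by CellTiter-Glo luminescence. Final concentrations spanned up to 46 µM (MIPE, 11-point) or 0.59 nM-46 µM (NPC, 8-point) in primary screens, 11-point in follow-ups.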

[9] = qHTS of pediatric cancer cell lines to identify multiple opportunities for drug repurposing: Primary screen for NB1643 cells (AID 1347099); note: nearly all actives have a fitted effect of over 50% in size; note: potency is the fitted concentration of half-maximal effect
Procedure, shortened: as §2

[10] = qHTS of pediatric cancer cell lines to identify multiple opportunities for drug repurposing: Primary screen for LAN-5 cells (AID 1347100); note: potency is the fitted concentration of half-maximal effect
Procedure, shortened: as §3

[11] = qHTS of pediatric cancer cell lines to identify multiple opportunities for drug repurposing: Primary screen for BT-12 cells (AID 1347101); note: nearly all actives have a fitted effect of over 25% in size
Procedure, shortened: as §3

[12] = qHTS of pediatric cancer cell lines to identify multiple opportunities for drug repurposing: Primary screen for Rh18 cells (AID 1347102); note: nearly all actives have a fitted effect of over 65% in size
Procedure, shortened: as §3

[13] = qHTS of pediatric cancer cell lines to identify multiple opportunities for drug repurposing: Primary screen for OHS-50 cells (AID 1347103); note: nearly all actives have a fitted effect of over 40% in size; note: potency is the fitted concentration of half-maximal effect
Procedure, shortened: as §3

[14] = qHTS of pediatric cancer cell lines to identify multiple opportunities for drug repurposing: Primary screen for RD cells (AID 1347104); note: nearly all actives have a fitted effect of over 55% in size; note: potency is the fitted concentration of half-maximal effect
Procedure, shortened: as §2

[15] = qHTS of pediatric cancer cell lines to identify multiple opportunities for drug repurposing: Primary screen for MG 63 (6-TG R) cells (AID 1347105); note: nearly all actives have a fitted effect of over 50% in size; note: potency is the fitted concentration of half-maximal effect
Procedure, shortened: as §2

[16] = qHTS of pediatric cancer cell lines to identify multiple opportunities for drug repurposing: Primary screen for control Hh wild type fibroblast cells (AID 1347106);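 note: series mostly up to about 46 µM; a drop in luminescence marks cytotoxicity and a rise apparent proliferation; nearly all actives have a fitted effect of over 55% in size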
Procedure, shortened: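 Cells (500-1,000/well) in growth media were settled 5 h at 37 degrees C, then given compounds for 48 h. Viability was read as CellTiter-Glo luminescence. Primary runs used MIPE at 11 points (0.78 nM-46 µM) and NPC at 8 points (0.59 nM-46 µM); follow-ups used 11 points.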

[17] = qHTS of pediatric cancer cell lines to identify multiple opportunities for drug repurposing: Primary screen for U-2 OS cells (AID 1347096); note: nearly all actives have a fitted effect of over 50% in size
Procedure, shortened: as §3

## CC(C)(CO)[C@@H](O)C(=O)NCCCO
[1]
  Potency: inactive
[2]
  Potency: inactive
[3]
  Potency: inactive
[4]
  Potency: inactive
[5]
  Potency: inactive
[6]
  Potency: inactive
[7]
  Potency: inactive
[8]
  Potency: inactive
[9]
  Potency: inactive
[10]
  Potency: inactive
[11]
  Potency: inactive
[12]
  Potency: inactive
[13]
  Potency: inactive
[14]
  Potency: inactive
[15]
  Potency: inactive
[16]
  Potency: inactive

## Cc1ccc(O)c2ncccc12
[1]
  Potency: inactive
[2]
  Potency: 3.35 µM (active)
[3]
  Potency: inactive
[4]
  Potency: 2.99 µM (active)
[7]
  Potency: 21.1 µM (active)
[8]
  Potency: 7.7 µM (active)
[9]
  Potency: 2.37 µM (active)
[14]
  Potency: 8.41 µM (active)
[15]
  Potency: 10.6 µM (active)

## CCOC(=O)n1ccn(C)c1=S
[1]
  Potency: inactive
[2]
  Potency: inactive
[3]
  Potency: inactive
[5]
  Potency: inactive
[6]
  Potency: inactive
[17]
  Potency: inactive
[7]
  Potency: inactive
[8]
  Potency: inactive
[9]
  Potency: inactive
[10]
  Potency: inactive
[11]
  Potency: inactive
[12]
  Potency: inactive
[13]
  Potency: inactive
[14]
  Potency: inactive
[16]
  Potency: inactive

## CCCCOc1ccc(OCCCN2CCOCC2)cc1
[1]
  Potency: inactive
[2]
  Potency: inactive
[3]
  Potency: inactive
[4]
  Potency: inactive
[5]
  Potency: inactive
[17]
  Potency: inactive
[7]
  Potency: inactive
[8]
  Potency: inactive
[9]
  Potency: inactive
[12]
  Potency: inactive
[14]
  Potency: inactive
[15]
  Potency: inactive
[16]
  Potency: inactive

## CN1C(CCl)Nc2cc(Cl)c(S(N)(=O)=O)cc2S1(=O)=O (stereo not given)
[1]
  Potency: inactive
[2]
  Potency: inactive
[3]
  Potency: inactive
[4]
  Potency: inactive
[5]
  Potency: inactive
[17]
  Potency: inactive
[7]
  Potency: inactive
[8]
  Potency: inactive
[9]
  Potency: inactive
[10]
  Potency: inactive
[12]
  Potency: inactive
[13]
  Potency: inactive
[14]
  Potency: inactive
[15]
  Potency: inactive
[16]
  Potency: inactive

## O=C(Nc1ccc(Cl)c(Cl)c1)C1CC1
[1]
  Potency: inactive
[2]
  Potency: inactive
[3]
  Potency: inactive
[4]
  Potency: inactive
[5]
  Potency: inactive
[6]
  Potency: inactive
[7]
  Potency: inactive
[8]
  Potency: inactive
[9]
  Potency: inactive
[10]
  Potency: inactive
[12]
  Potency: inactive
[14]
  Potency: inactive
[15]
  Potency: inactive
[16]
  Potency: inactive

## C[C@@H](CN(C)C)CN1c2ccccc2Sc2ccccc21
[1]
  Potency: inactive
[2]
  Potency: inactive
[3]
  Potency: inactive
[4]
  Potency: inactive
[6]
  Potency: inactive
[17]
  Potency: inactive
[9]
  Potency: inactive
[10]
  Potency: inactive
[13]
  Potency: 21.9 µM (active)
[15]
  Potency: inactive
[16]
  Potency: inactive

## CC(=O)OCC(=O)[C@@]12N=C(C)O[C@@H]1C[C@H]1[C@@H]3CCC4=CC(=O)C=C[C@]4(C)[C@H]3[C@@H](O)C[C@@]12C
[1]
  Potency: inactive
[2]
  Potency: inactive
[3]
  Potency: inactive
[4]
  Potency: inactive
[5]
  Potency: inactive
[6]
  Potency: inactive
[7]
  Potency: inactive
[8]
  Potency: inactive
[9]
  Potency: inactive
[10]
  Potency: inactive
[11]
  Potency: inactive
[12]
  Potency: inactive
[13]
  Potency: inactive
[14]
  Potency: inactive
[15]
  Potency: inactive
[16]
  Potency: inactive

## O=C(COc1ccc(Cl)cc1)N1CCN(Cc2ccc3c(c2)OCO3)CC1
[1]
  Potency: inactive
[2]
  Potency: inactive
[3]
  Potency: inactive
[4]
  Potency: inactive
[5]
  Potency: inactive
[17]
  Potency: inactive
[7]
  Potency: inactive
[8]
  Potency: inactive
[9]
  Potency: inactive
[10]
  Potency: inactive
[12]
  Potency: inactive
[14]
  Potency: inactive
[15]
  Potency: inactive
[16]
  Potency: inactive

## COc1cc(C=C2CCC/C(=C\c3ccc(O)c(OC)c3)C2=O)ccc1O
[1]
  Potency: 0.938 µM (active)
[2]
  Potency: 21.1 µM (active)
[3]
  Potency: 23.7 µM (active)
[4]
  Potency: 0.335 µM (active)
[5]
  Potency: 27.6 µM (active)
[7]
  Potency: 23.7 µM (active)
[8]
  Potency: 15.4 µM (active)
[10]
  Potency: 7.5 µM (active)
[13]
  Potency: 19.5 µM (active)
[14]
  Potency: 10.6 µM (active)
[16]
  Potency: inactive

## Cc1nc2n(c(=O)c1CCN1CCC(c3noc4cc(F)ccc34)CC1)CCC[C@H]2O
[1]
  Potency: inactive
[2]
  Potency: inactive
[3]
  Potency: inactive
[4]
  Potency: inactive
[5]
  Potency: inactive
[17]
  Potency: inactive
[7]
  Potency: inactive
[8]
  Potency: inactive
[9]
  Potency: inactive
[10]
  Potency: inactive
[11]
  Potency: inactive
[12]
  Potency: inactive
[13]
  Potency: inactive
[14]
  Potency: inactive
[15]
  Potency: inactive
[16]
  Potency: inactive

## CCOC(=O)c1cccc(N)c1
[1]
  Potency: inactive
[2]
  Potency: inactive
[3]
  Potency: inactive
[4]
  Potency: inactive
[5]
  Potency: inactive
[6]
  Potency: inactive
[7]
  Potency: inactive
[8]
  Potency: inactive
[9]
  Potency: inactive
[10]
  Potency: inactive
[11]
  Potency: inactive
[12]
  Potency: inactive
[13]
  Potency: inactive
[14]
  Potency: inactive
[15]
  Potency: inactive
[16]
  Potency: inactive

## Cc1c(C)n(CCN(C)C)c2ccc(C(=O)OCCN(C)C)cc12
[1]
  Potency: inactive
[2]
  Potency: inactive
[3]
  Potency: inactive
[5]
  Potency: inactive
[17]
  Potency: inactive
[7]
  Potency: inactive
[9]
  Potency: inactive
[10]
  Potency: inactive
[12]
  Potency: inactive
[13]
  Potency: inactive
[14]
  Potency: inactive
[15]
  Potency: inactive
[16]
  Potency: inactive

## Cc1cc(N)c2cc(NC(=O)Nc3ccc4nc(C)cc(N)c4c3)ccc2n1
[1]
  Potency: inactive
[2]
  Potency: inactive
[3]
  Potency: inactive
[4]
  Potency: inactive
[5]
  Potency: inactive
[6]
  Potency: inactive
[17]
  Potency: inactive
[7]
  Potency: inactive
[10]
  Potency: inactive
[11]
  Potency: inactive
[12]
  Potency: inactive
[13]
  Potency: inactive
[15]
  Potency: inactive
[16]
  Potency: inactive

## C[C@@H]1C[C@H]2[C@@H]3C[C@H](F)C4=CC(=O)C(Cl)=C[C@]4(C)[C@@]3(F)[C@@H](O)C[C@]2(C)[C@@]1(O)C(=O)CO
[1]
  Potency: inactive
[2]
  Potency: inactive
[3]
  Potency: inactive
[4]
  Potency: inactive
[5]
  Potency: inactive
[17]
  Potency: inactive
[7]
  Potency: inactive
[8]
  Potency: inactive
[9]
  Potency: inactive
[10]
  Potency: inactive
[11]
  Potency: inactive
[12]
  Potency: inactive
[13]
  Potency: inactive
[14]
  Potency: inactive
[15]
  Potency: inactive
[16]
  Potency: inactive

## CN1[C@@H]2CC[C@H]1CC(OC(=O)c1c[nH]c3ccccc13)C2 (stereo not given in full)
[1]
  Potency: inactive
[2]
  Potency: inactive
[3]
  Potency: inactive
[4]
  Potency: inactive
[5]
  Potency: inactive
[6]
  Potency: inactive
[17]
  Potency: inactive
[7]
  Potency: inactive
[9]
  Potency: inactive
[10]
  Potency: inactive
[11]
  Potency: inactive
[12]
  Potency: inactive
[13]
  Potency: inactive
[14]
  Potency: inactive
[15]
  Potency: inactive
[16]
  Potency: inactive
